GCN5L2 inh – inhibitors of human GCN5L2 histone acetyltransferase; Potency, µM (series often up to 58.9 µM), for the others: at the highest dose activity change, negative = inhibition, usual class: inhibitors; 390,000 compounds, 0.21% hits; AID 504327; GCN5L2 HAT assay, ThioGlo1 CoA-SH fluorescence; Q92830
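Titration-based screen in which CoA formation is detected via maleimide probe ThioGlo1 (50uM) turning fluorescent on thiol reaction; substrates H3(1-25) 75uM and acetyl-CoA 70uM, GCN5L2 20nM, 20 min incubation at room temperature.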
VDR inh – vitamin D3 receptor (human) inhibition; Potency, µM, for the others: max response, negative = inhibition, most hits filed as inhibitors; VDR-SRC2-3 peptide fluorescence polarization, 2 h; P11473; 400,000 compounds, 0.93% hits
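FP read-out; VDR + SRC2-3 coactivator peptide; 23 nl compound by pintool; 2 h RT incubation; reagents held at 4 deg C, protected from light.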
TDP1 cell CPT – DT40-hTDP1 cell growth loss with CPT; 420,000 compounds, 12% hits; Potency, µM (highest dose often 46.2 µM), for the others: top-dose activity change, negative = growth inhibition, most hits filed as inhibitors; AID 686979; chicken DT40 Tdp1-/-;hTDP1 cells + 20 nM CPT, ATP luminescence, 48 h; note: nearly all actives have a fitted effect of over 55% in size
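Chicken DT40 Tdp1-/- cells complemented with human TDP1, 400 cells/well, exposed to compounds plus 20 nM camptothecin for at least 48 h at 37 C; viability read as ATP content by CellTiter-Glo luminescence.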
TDP1 block – TDP1 (human) enzyme inhibition; Q9NUW8; recombinant TDP1, AlphaScreen DNA substrate cleavage; Potency, µM (series often up to 130 µM), for inactives: at the highest dose activity change, negative = inhibition, hits mostly inhibitors; 350,000 compounds, 0.28% hits; note: nearly all actives have a fitted effect of over 40% in size
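AlphaScreen read-out: signal falls as enzyme removes the 3' tyrosine-FITC from a 5'-biotinylated DNA oligo (15 nM, 5 min, RT). Enzyme was E. coli-made recombinant Tdp1 at 1 nM, exposed to compound for 15 min beforehand; beads 10 ug/ml, 10 min.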
DT40 TDP1 no CPT – qHTS for Inhibitors of human tyrosyl-DNA phosphodiesterase 1 (TDP1): qHTS in cells in absence of CPT; DT40 Tdp1-/- hTDP1 cells, no CPT, ATP luminescence, 48 h; Potency, µM (doses to about 46.2 µM), without a hit: at the highest dose activity change, negative = growth inhibition, actives largely listed as inhibitors; 420,000 compounds, 15% hits; AID 686978, 2013; note: nearly all actives have a fitted effect of over 55% in size
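Growth of hTDP1-complemented DT40 Tdp1-knockout cells is measured by ATP luminescence after at least 48 hr compound exposure at 37 °C, with DMSO substituting for the 20 nM CPT used in the parallel screen.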
PLK1 PBD inh – PLK1 (human) polo-box domain binding inhibition. AID 720504. Plk1 PBD binding of FITC phosphopeptide, fluorescence polarization. P53350. 360,000 compounds, 2.8% hits. Potency, µM, for inactives: max response, negative = inhibition, usual class: inhibitors; note: series mostly up to about 57 µM; nearly all actives have a fitted effect of over 65% in size
Target sequence (P53350 whole entry, looked up, the tested form may be a part): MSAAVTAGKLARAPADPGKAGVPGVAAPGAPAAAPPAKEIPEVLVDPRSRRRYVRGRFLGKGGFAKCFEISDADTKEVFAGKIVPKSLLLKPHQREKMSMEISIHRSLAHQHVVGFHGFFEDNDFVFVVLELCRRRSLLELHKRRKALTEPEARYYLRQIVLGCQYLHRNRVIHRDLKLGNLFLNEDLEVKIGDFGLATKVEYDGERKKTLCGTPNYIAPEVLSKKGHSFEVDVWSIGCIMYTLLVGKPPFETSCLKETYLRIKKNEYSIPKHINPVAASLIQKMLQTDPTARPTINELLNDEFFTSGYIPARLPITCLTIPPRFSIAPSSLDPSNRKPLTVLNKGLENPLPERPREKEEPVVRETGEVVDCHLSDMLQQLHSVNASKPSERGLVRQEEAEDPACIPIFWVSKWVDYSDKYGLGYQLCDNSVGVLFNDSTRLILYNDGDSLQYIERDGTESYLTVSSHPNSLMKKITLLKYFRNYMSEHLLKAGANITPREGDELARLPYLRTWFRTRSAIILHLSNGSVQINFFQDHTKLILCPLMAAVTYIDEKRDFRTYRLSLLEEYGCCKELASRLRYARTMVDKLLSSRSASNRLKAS
Active calls of the source: *; ! = a repeat was not active; [ ] = dose if it differs, or a comment. In the library only some 18% were active in any assay of this set; here they are far more common. Calls come from the whole dose curve; as a rule, active = well fitted curve in the direction sought with a large enough effect; inconclusive = small, poorly fitted or top-dose-only effect, or another doubt; inactive = no such curve, though single readings can be large; an effect the other way counts as inactive or inconclusive. % is set by controls: 0 for no effect and ±100 for the full control effect; potency is the fitted concentration of half-maximal effect.

Screening CC(=O)C1=CCC(c2ccccc2Cl)N(S(=O)(=O)c2ccc(C)cc2)C1 (centres undefined) returned TDP1 cell CPT inconclusive, DT40 TDP1 no CPT inconclusive and PLK1 PBD inh -3.8%.
`COc1ccc(/C=N/N2C(=O)c3ccccc3C2=O)cc1` gave GCN5L2 inh 0.1%, VDR inh 0.7%, TDP1 cell CPT -14.1%, TDP1 block 7.9%, DT40 TDP1 no CPT -3.1% and PLK1 PBD inh 1.2%.
For CC1CN(C(=O)Nc2ccc(F)cc2F)CC(C)O1 (centres undefined) the results were GCN5L2 inh -26.9%, VDR inh -7.4%, TDP1 cell CPT 0.8%, TDP1 block 2.0%, DT40 TDP1 no CPT 17.9% and PLK1 PBD inh 2.9%.
For O=C(Nc1ccccc1)[C@@H]1CC=C[C@@H]2CCN(C3CC3)C(=O)[C@@H]21 the results were TDP1 cell CPT -22.6% and DT40 TDP1 no CPT -6.4%.
For N#CC(c1ccccc1)c1ccc2c(C(F)(F)F)cc(C(F)(F)F)nc2n1 (centres undefined) the results were GCN5L2 inh -18.5%, VDR inh -2.9%, TDP1 cell CPT 13µM*, TDP1 block 12.1%, DT40 TDP1 no CPT 18.4µM* and PLK1 PBD inh -5.9%.
For CC(C)(C)C(=O)Nc1cc(S(=O)(=O)N2CCCCC2)ccc1N1CCCCC1 the results were GCN5L2 inh -7.9%, VDR inh -7.3%, TDP1 cell CPT 16.4µM*, TDP1 block 2.7%, DT40 TDP1 no CPT 23.1µM* and PLK1 PBD inh -23.6%.
Screening CCN(Cc1nc2ccccc2c(=O)[nH]1)C(=O)c1cccc(NC(=O)c2cccs2)c1 returned GCN5L2 inh 2.9%, VDR inh 4.0%, TDP1 cell CPT 11.6µM*, TDP1 block -7.8%[0.505 µM], DT40 TDP1 no CPT inconclusive and PLK1 PBD inh -8.0%.
Screening COc1ccc(C(C)=O)cc1CSc1nc2ccccc2c(=O)n1-c1cccc(C)c1 returned GCN5L2 inh 2.0%, VDR inh 9.9%, TDP1 cell CPT 18.4µM*, TDP1 block 4.6%, DT40 TDP1 no CPT 18.4µM* and PLK1 PBD inh 6.0%.
`CN(C)CCCN1c2ccccc2Sc2ccc(Cl)cc21` gave GCN5L2 inh inconclusive, VDR inh inconclusive, TDP1 cell CPT 11.2µM*!, TDP1 block 11.0%, DT40 TDP1 no CPT 23.1µM*! and PLK1 PBD inh -3.8%.
Screening CCC(C)C1Nc2ccc(C(=O)NCCc3ccc(OC)c(OC)c3)cc2NC1=O (centres undefined) returned GCN5L2 inh -6.5%, VDR inh 6.9%, TDP1 cell CPT 16.4µM*, TDP1 block 5.9%, DT40 TDP1 no CPT inconclusive and PLK1 PBD inh -20.1%.
Fc1ccc(-n2cc(-c3ccccc3)[n+]3c2SCC3)cc1 was read as GCN5L2 inh 2.3%, VDR inh -0.3%, TDP1 cell CPT -29.7%, TDP1 block 8.2%, DT40 TDP1 no CPT inconclusive and PLK1 PBD inh -1.5%.
For CCOC(=O)c1cnc2cc(C(F)(F)F)ccc2c1Nc1ccc(F)cc1F the results were GCN5L2 inh -14.0%, VDR inh -4.0%, TDP1 cell CPT inconclusive, TDP1 block 4.5% and DT40 TDP1 no CPT inconclusive.
`CC1(C(=O)Nc2ccc3c(c2)OCCO3)CN(S(C)(=O)=O)CC(=O)N1C1CCCCCC1` (centres undefined) gave TDP1 cell CPT 14.7%, DT40 TDP1 no CPT -5.9% and PLK1 PBD inh -14.9%.
`COc1ccc(-n2nc(C(=O)NCC(=O)NCC3COc4ccccc4O3)c3ccccc3c2=O)cc1` (centres undefined) gave GCN5L2 inh -13.3%, VDR inh 2.0%, TDP1 cell CPT inconclusive, TDP1 block 4.9%, DT40 TDP1 no CPT inconclusive and PLK1 PBD inh 0.1%.
For Cn1cc(S(=O)(=O)N2CCCC2)cc1C(=O)Nc1ccc(F)cc1F the results were GCN5L2 inh 1.8%, VDR inh 8.7%, TDP1 cell CPT inconclusive, TDP1 block 1.3% and DT40 TDP1 no CPT -5.5%.
Screening COc1ccc(C)cc1Nc1c2c(nc3ccccc13)CCC2 returned GCN5L2 inh 24.0%, VDR inh 12.4%, TDP1 cell CPT 3.26µM*, TDP1 block 0.0%, DT40 TDP1 no CPT 2.59µM* and PLK1 PBD inh -9.6%.
CCOC(=O)c1ccc(NC(=S)NNC(C)(C)C)cc1 was read as GCN5L2 inh 1.4%, VDR inh -14.1%, TDP1 cell CPT 5.8µM*, DT40 TDP1 no CPT 5.8µM* and PLK1 PBD inh -8.2%.
`Cc1ccc(C(=O)N2C(CC(=O)Nc3ccc(Cl)cc3)C(=O)NC3CCCCC32)cc1` (centres undefined) gave GCN5L2 inh -14.1%, VDR inh -18.0%, TDP1 cell CPT 16.4µM*, TDP1 block 4.9%, DT40 TDP1 no CPT inconclusive and PLK1 PBD inh 4.1%.
Screening CCC(Cn1nnc2ccccc2c1=O)NC(=O)Nc1cc(Cl)ccc1OC (centres undefined) returned GCN5L2 inh -6.2%, VDR inh 2.6%, TDP1 cell CPT inconclusive, TDP1 block 2.3% and DT40 TDP1 no CPT inconclusive.
`Cc1[nH]n(-c2ccc([N+](=O)[O-])cc2)c(=O)c1C=NCCN1CCN(C(=O)c2ccc(Br)cc2)CC1` gave GCN5L2 inh -1.1%, VDR inh 1.3%, TDP1 cell CPT 18.4µM*, TDP1 block 4.7%, DT40 TDP1 no CPT 14.6µM* and PLK1 PBD inh -4.1%.
For Cn1nc(-c2ccc(Cl)cc2)c2cc(C(=O)N3CCOCC3)sc21 the results were GCN5L2 inh -0.8%, VDR inh -8.3%, TDP1 cell CPT inconclusive, TDP1 block 1.3%, DT40 TDP1 no CPT 20.6µM* and PLK1 PBD inh -1.2%.
`CC(C)CC(=O)/C(=C/c1ccc(N(C)C)cc1)n1cncn1` gave GCN5L2 inh -3.6%, VDR inh -5.7%, TDP1 cell CPT -7.1%, DT40 TDP1 no CPT 0.9% and PLK1 PBD inh 10.8%.
COc1ccc(-c2nc(-c3cccnc3)no2)cc1 was read as GCN5L2 inh -21.8%, VDR inh -9.5%, TDP1 cell CPT inconclusive, DT40 TDP1 no CPT 15.8µM* and PLK1 PBD inh -8.4%.
CC(=O)N1c2ccc(S(=O)(=O)N3CCCC(C(=O)NCc4ccccc4Cl)C3)cc2CC1C (centres undefined) was read as GCN5L2 inh -3.9%, VDR inh 2.9%, TDP1 cell CPT inconclusive, TDP1 block 1.3%, DT40 TDP1 no CPT -11.2% and PLK1 PBD inh 1.2%.
For Cc1sc2ccccc2[n+]1CC(=O)c1ccc(F)cc1 the results were TDP1 cell CPT -0.2% and DT40 TDP1 no CPT -3.2%.

Screens: PubChem, National Center for Advancing Translational Sciences (NCATS)
